Read-out in assay [1]: Interleukin-1 alpha (IL1a), IL1A (gene 3552)
Put plainly: BSK_KF3CT_IL1a: BioMAP Diversity Plus: KF3CT Assay for Interleukin-1 alpha (IL1a) Biomarker Activity (AID 2283070). As to conditions: primary human keratinocytes with fibroblasts; actives raise or lower the signal. An outline of the steps: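 Chemicals were dosed onto co-cultured human keratinocytes and foreskin fibroblasts, IL-1a was quantified by ELISA at 24 h, and activity was fitted in both directions relative to DMSO controls.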

Read-out in assay [2]: TIMP metallopeptidase inhibitor 2 (TIMP2), TIMP2 (gene 7077)
The assay can be described thus: BSK_KF3CT_TIMP2: BioMAP Diversity Plus: KF3CT Assay for TIMP metallopeptidase inhibitor 2 (TIMP2) Biomarker Activity (AID 2283071). As to conditions: primary human keratinocytes with fibroblasts; actives raise or lower the signal. An outline of the steps:
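Human primary keratinocyte/foreskin fibroblast co-culture dosed with chemical and sampled at 24 h. TIMP-2 levels quantified by ELISA; bidirectional fitting against DMSO negative control as baseline.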

Read-out in assay [3]: Transforming growth factor beta 1 (TGFb1), TGFB1 (gene 7040)
Put plainly: BSK_KF3CT_TGFb1: BioMAP Diversity Plus: KF3CT Assay for Transforming growth factor beta 1 (TGFb1) Biomarker Activity (AID 2283072). The conditions noted are these: primary human keratinocytes with fibroblasts; actives raise or lower the signal. An outline of the steps: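 Human keratinocyte plus foreskin fibroblast primary co-culture, dosed with chemical for 24 h. TGF-b1 quantified by ELISA. Activity fitted bidirectionally against DMSO negative control as baseline.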

Read-out in assay [4]: C-C motif chemokine 2 (Homo sapiens) (UniProt P13500)
The assay can be described thus: BSK_KF3CT_MCP1: BioMAP Diversity Plus: KF3CT Assay for Monocyte Chemoattractant Protein 1 (MCP1/CCL2) Biomarker Activity (AID 2283073). The conditions noted are these: primary human keratinocytes with fibroblasts; actives raise or lower the signal. An outline of the steps: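 ELISA read-out of MCP-1, 24 h post-dose, in primary human skin keratinocytes co-cultured with fibroblasts. Parallel SRB staining monitors cytotoxicity; changes fitted both directions relative to DMSO.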

Read-out in assay [5]: Matrix Metallopeptidase 9 (MMP9), MMP9 (gene 4318)
The assay can be described thus: BSK_KF3CT_MMP9: BioMAP Diversity Plus: KF3CT Assay for Matrix Metallopeptidase 9 (MMP9) Biomarker Activity (AID 2283074).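 For AC50: MMP9 protein level quantified by ELISA in the co-culture.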 As to conditions: primary human keratinocytes with fibroblasts; actives raise or lower the signal. Put shortly:
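Human keratinocyte/foreskin fibroblast co-culture; compound added; 24 h; MMP-9 by ELISA; bidirectional fit vs DMSO baseline.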

Read-out in assay [6]: urokinase plasminogen activator (uPA), PLAU (gene 5328)
The assay can be described thus: BSK_KF3CT_uPA: BioMAP Diversity Plus: KF3CT Assay for urokinase plasminogen activator (uPA) Biomarker Activity (AID 2283075). As to conditions: primary human keratinocytes with fibroblasts; actives raise or lower the signal. Put shortly:
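ELISA readout of uPA, analyzed for signal gain or loss relative to DMSO, from a human primary keratinocyte–foreskin fibroblast co-culture measured 24 h after chemical treatment.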

Read-out in a further assay: CD40, CD40 (gene 958)
Put plainly: BSK_LPS_CD40: BioMAP Diversity Plus: LPS Assay for CD40 Biomarker Activity (AID 2283076). The conditions noted are these: primary human HUVEC with PBMC; actives raise or lower the signal. An outline of the steps:
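In the LPS system of human endothelial cells with peripheral blood mononuclear cells, CD40 levels were read by ELISA 24 h post-treatment. Signal changes in either direction were fitted against the DMSO baseline, with parallel SRB protein staining.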

Read-out in assay [7]: E-selectin (Homo sapiens) (UniProt P16581)
Put plainly: BSK_LPS_Eselectin: BioMAP Diversity Plus: LPS Assay for Eselectin Biomarker Activity (AID 2283077). The conditions noted are these: primary human HUVEC with PBMC; actives raise or lower the signal. An outline of the steps: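 E-selectin ELISA on LPS-stimulated endothelial cell/PBMC co-cultures, read 24 h post-treatment; gains and losses fitted against DMSO. Parallel SRB staining (0.1% SRB after 10% TCA fixation, 560 nm) flags overt cytotoxicity.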

Read-out in assay [8]: Interleukin-8 (IL8), CXCL8 (gene 3576)
The assay can be described thus: BSK_LPS_IL8: BioMAP Diversity Plus: LPS Assay for Interleukin-8 (IL8) Biomarker Activity (AID 2283078). As to conditions: primary human HUVEC with PBMC; actives raise or lower the signal. Put shortly:
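ELISA read-out of IL-8 after 24 h chemical treatment of LPS-activated endothelial/PBMC human primary co-cultures. Changes either up or down relative to DMSO; overt cytotoxicity checked by sulforhodamine B staining in parallel wells.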

The nature of assay [9]: BSK_LPS_SRB: Viability Assessment in the BioMAP Diversity Plus: LPS Assay (AID 2283079).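 Note: total protein by sulforhodamine B absorbance as a cytotoxicity measure; measured one day after compound addition; fitted in both directions against DMSO so loss or gain of signal counts.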 The conditions noted are these: primary human HUVEC with PBMC. Put shortly: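 SRB viability endpoint: cells fixed with 10% TCA, stained with 0.1% SRB, read at 560 nm, 24 h post-dose. HUVEC/PBMC co-culture; signal change in either direction scored relative to DMSO.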

Each structure is given as a SMILES string. Several values for one entry are separate records, joined by “and”; a condition that tells them apart may be missing. Identical values can stand only once. The source holds several records for some structures; these can differ, active in one and inactive in another. Activity calls are given as the source filed them. Rule for the calls: active = hit-call score of the fitted dose curve at least 0.9, where 1 is the maximum; inactive = score below 0.9.

E-selectin (Homo sapiens), sequence (P16581 whole entry, looked up): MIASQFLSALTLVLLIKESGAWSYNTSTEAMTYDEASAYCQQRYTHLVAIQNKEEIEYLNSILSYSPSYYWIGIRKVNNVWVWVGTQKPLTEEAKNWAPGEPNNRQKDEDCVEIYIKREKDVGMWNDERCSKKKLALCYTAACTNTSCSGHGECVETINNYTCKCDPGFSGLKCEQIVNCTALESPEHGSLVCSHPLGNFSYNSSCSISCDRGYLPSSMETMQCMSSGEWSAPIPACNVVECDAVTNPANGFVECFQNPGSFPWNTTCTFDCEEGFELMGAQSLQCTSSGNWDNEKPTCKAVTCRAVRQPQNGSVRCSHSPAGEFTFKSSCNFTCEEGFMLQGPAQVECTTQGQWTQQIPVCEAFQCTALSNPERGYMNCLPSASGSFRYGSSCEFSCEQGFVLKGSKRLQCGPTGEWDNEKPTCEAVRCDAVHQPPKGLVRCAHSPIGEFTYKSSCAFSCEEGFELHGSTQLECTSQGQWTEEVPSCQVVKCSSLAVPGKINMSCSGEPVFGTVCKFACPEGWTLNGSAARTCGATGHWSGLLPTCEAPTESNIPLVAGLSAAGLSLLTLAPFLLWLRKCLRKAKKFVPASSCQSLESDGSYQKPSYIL

In the case of `CCOCN(C(=O)CCl)c1c(C)cccc1CC`, the outcome in assay [1], in assay [2], in assay [3], in assay [4], in assay [6] and in [8] was inactive. Further, the AC50 in assay [5] was 12.7 µM (active); in the assay with CD40, CD40 (gene 958), 14.8 µM (active); in [7], 28.5 µM (active); in assay [9], 22.7 µM (active).
Consider `COP(=S)(OC)Oc1ccc([N+](=O)[O-])cc1`, for which the result in [1], in assay [3], in assay [4], in assay [5], in assay [6] and in assay [7] was inactive. Further, the outcome in assay [8] was inactive. Besides, the AC50 in assay [2] was 34.6 µM (active); with CD40, CD40 (gene 958) it was 20 µM (active); in assay [9], 10.5 µM (active).
`CC(C)(C)C(O)C(Oc1ccc(Cl)cc1)n1cncn1` (centres undefined): the outcome in [1], in [2], in [3], in assay [4], in assay [5] and in assay [6] was inactive. In addition, the outcome with CD40, CD40 (gene 958) was “inactive”; in [7], “inactive”; in assay [8] it was “inactive”; in assay [9], “inactive”.
In the case of `CC1(C)C(C=C(Cl)Cl)C1C(=O)OC(C#N)c1ccc(F)c(Oc2ccccc2)c1` (centres undefined), the result in assay [1], in [2], in assay [3], in assay [4], in assay [5] and in assay [6] was inactive. In addition, the outcome is “inactive” in the assay with CD40, CD40 (gene 958) and “inactive” in [7]. For the same molecule, the AC50 in assay [8] was 20 µM (active); in assay [9], 6.63 µM (active).
As for `CC(C)N(C(=O)COc1nnc(C(F)(F)F)s1)c1ccc(F)cc1`, the result in assay [1], in assay [2], in assay [3], in [4], in [5] and in assay [6] was inactive. The result in assay [7], in [8] and in assay [9] was inactive.
On to `CNC(=O)/C=C(\C)OP(=O)(OC)OC`, for which the outcome in assay [1], in [2], in assay [3], in [4], in assay [5] and in assay [6] was inactive. In addition, the outcome in assay [7], in assay [8] and in [9] was inactive.
Regarding `O=C(NC(=O)c1c(F)cccc1F)Nc1ccc(OC(F)(F)C(F)OC(F)(F)F)c(Cl)c1` (centres undefined), the outcome in assay [1], in assay [2], in [3], in assay [4], in [5] and in assay [6] was inactive. For the same molecule, the result in assay [7], in assay [8] and in assay [9] was inactive.
`CCN(CC)C(=O)SCc1ccc(Cl)cc1`: the outcome in [1], in assay [2], in [3], in assay [4], in assay [5] and in assay [6] was inactive. The result in assay [7], in [8] and in assay [9] was inactive.
On to `O=C(O)CCCOc1ccc(Cl)cc1Cl`, for which the outcome in assay [1], in assay [2], in assay [3], in [4], in [5] and in assay [6] was inactive. The outcome in assay [7], in assay [8] and in assay [9] was inactive.
Take `CCC(C)(C)C(=O)OC1=C(c2ccc(Cl)cc2Cl)C(=O)OC12CCCCC2`: the AC50 in [1] was 31.1 µM (active); in [2] it was 28 µM (active); in assay [3], 31 µM (active); in [4] it was 31.4 µM (active); in [5], 20 µM (active); in [6] it was 30.9 µM (active). Moreover, the AC50 was 25.3 µM (active) in [7], 32.6 µM (active) in [8] and 28.6 µM (active) in [9].
As to `COC(=O)c1ccccc1S(=O)(=O)NC(=O)Nc1nc(C)nc(OC)n1`, the outcome in [1], in [2], in assay [3], in assay [4], in [5] and in [6] was inactive. The outcome with CD40, CD40 (gene 958) was “inactive”; in assay [7], “inactive”; in assay [8], “inactive”; in [9], “inactive”.
Take `O=S(=O)(O)C(F)(F)C(F)(F)C(F)(F)C(F)(F)C(F)(F)C(F)(F)C(F)(F)C(F)(F)F`: the AC50 in [1] was 28.1 µM (active) and 16.4 µM (active); in assay [2], 33.9 µM (active) and 35.3 µM (active); in [3] it was 30.1 µM (active) and 31.6 µM (active) and 31.3 µM (active); in assay [4], 16.8 µM (active); in assay [6] it was 35.6 µM (active) and 30.4 µM (active); in assay [8], 9.09 µM (active) and 1.92 µM (active) and 7.33 µM (active). Besides, the result in assay [1], in assay [2], in [3], in assay [4], in [5] and in assay [6] was inactive. Besides, the result in [7], in assay [8] and in [9] was inactive.
For `OCCOc1ccccc1`, the outcome in assay [1], in assay [2], in [3], in [4], in assay [5] and in assay [6] was inactive. Also, the outcome is “inactive” with CD40, CD40 (gene 958); “inactive” in [7]; “inactive” in [8]; “inactive” in assay [9].

One may read the AC50 as the concentration at which the activity in the assay is half-maximal.
